Reference: PubChem BioAssay AID1159580 (chemical genetic matrix, 2015)
Several values for one entry are separate records, joined by “and”; a condition that tells them apart may be missing. Equal entries are not always repeated. Hit rate of the full screen: of about 5,500 compounds, about 2,000 (36%) were called active. Roughly 18% stayed inconclusive and do not appear here. No stated cut-off is given here; in the data, active means normalized growth mostly below about 0.91 (no sharp cut-off); inconclusive means no clear call, values can overlap the other calls; inactive means mostly above about 0.92. The list shows a part of the results.

Experiment: chemical genetic growth profiling, strain panel (AID 1159580);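 further: tested at 20 µM; growth read once vehicle control cultures reached saturation at 30 °C; 1 = growth at the plate median or of vehicle wells; lower values mean less growth of the strain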
Conditions: S. cerevisiae deletion strains, growth OD

Measured: normalized growth

NC[C@H]1O[C@H](O[C@H]2[C@H](O)[C@@H](O[C@H]3O[C@H](CO)[C@@H](O)[C@H](N)[C@H]3O)[C@H](N)C[C@@H]2N)[C@H](N)[C@@H](O)[C@@H]1O
inactive: locus YAL021C, strain ccr4, hits give low values 0.999 | locus YAL026C, strain drs2, hits give low values 0.992 | locus YAL030W, strain snc1, hits give low values 0.996 | locus YBL061C, strain skt5, hits give low values 0.992 | locus YBR009C, strain hhf1, hits give low values 1.03 | locus YBR021W, strain FUR4, hits give low values 0.902 | locus YBR023C, strain chs3, hits give low values 1 | locus YBR171W, strain sec66, hits give low values 0.989 | locus YBR229C, strain ROT2, hits give low values 0.995 | locus YBR231C, strain swc5, hits give low values 0.997 | locus YBR279W, strain paf1, hits give low values 0.993 | locus YCL011C, strain gbp2, hits give low values 0.998 | locus YCL016C, strain dcc1, hits give low values 1.01 | locus YCL029C, strain bik1, hits give low values 0.977 | locus YCL061C, strain MRC1, hits give low values 0.993 | locus YCL069W, strain vba3, hits give low values 0.989 | locus YCR088W, strain abp1, hits give low values 0.992 | locus YDL005C, strain med2, hits give low values 0.992 | locus YDL035C, strain GPR1, hits give low values 0.99 | locus YDL040C, strain nat1, hits give low values 0.997 | locus YDL074C, strain BRE1, hits give low values 0.955 | locus YDL101C, strain DUN1, hits give low values 0.991 | locus YDL185W, strain tfp1, hits give low values 0.95 | locus YDL192W, strain arf1, hits give low values 1 | locus YDR001C, strain nth1, hits give low values 0.989 | locus YDR069C, strain doa4, hits give low values 0.99 | locus YDR101C, strain arx1, hits give low values 0.943 | locus YDR137W, strain rgp1, hits give low values 1.01 | locus YDR150W, strain NUM1, hits give low values 0.98 | locus YDR159W, strain sac3, hits give low values 0.983 | locus YDR162C, strain NBP2, hits give low values 1.01 | locus YDR195W, strain ref2 0.937 | locus YDR297W, strain sur2, hits give low values 0.986 | locus YDR318W, strain mcm21, hits give low values 1 | locus YDR334W, strain swr1, hits give low values 0.985 | locus YDR335W, strain msn5, hits give low values 0.994 | locus YDR388W, hits give low values 0.98 | locus YDR392W, strain spt3, hits give low values 1.04 | locus YDR502C, strain sam2, hits give low values 1.01 | locus YEL003W, strain gim4, hits give low values 0.991 | locus YEL037C, strain rad23, hits give low values 1 | locus YEL061C, strain CIN8 (second series), hits give low values 0.982 | locus YEL061C, strain CIN8, hits give low values 0.996 | locus YER015W, strain faa2, hits give low values 1 | locus YER016W, strain bim1, hits give low values 0.988 | locus YER110C, hits give low values 0.957 | locus YER111C, strain swi4, hits give low values 0.998 | locus YER155C, strain BEM2 (second series), hits give low values 0.993 | locus YER155C, strain BEM2, hits give low values 0.994 | locus YER167W, strain BCK2, hits give low values 1 | locus YFR010W, strain ubp6, hits give low values 0.987 | locus YGL078C, strain dbp3, hits give low values 0.99 | locus YGL086W, strain mad1, hits give low values 0.952 | locus YGL167C, strain pmr1, hits give low values 1 | locus YGL173C, strain kem1, hits give low values 0.99 | locus YGL227W, strain vid30, hits give low values 0.984 | locus YGL240W, strain doc1, hits give low values 0.985 | locus YGL248W, strain PDE1, hits give low values 1.02 | locus YGL253W, strain hxk2, hits give low values 0.993 | locus YGR078C, strain PAC10, hits give low values 1.01 | locus YGR135W, strain pre9, hits give low values 1.01 | locus YGR252W, strain gcn5, hits give low values 1.18 | locus YHR013C, strain ard1, hits give low values 1 | locus YHR027C, strain rpn1, hits give low values 0.989 | locus YHR030C, strain SLT2, hits give low values 0.978 and 1.08 | locus YHR079C, strain IRE1 (second series), hits give low values 0.974 | locus YHR079C, strain IRE1, hits give low values 1.07 | locus YHR094C, strain hxt1, hits give low values 0.992 | locus YHR129C, strain ARP1, hits give low values 0.997 | locus YHR142W, strain chs7, hits give low values 0.991 | locus YHR200W, strain rpn10, hits give low values 0.98 | locus YIL066C, strain RNR3, hits give low values 0.99 | locus YIL073C, strain SPO22, hits give low values 0.915 | locus YIL125W, strain kgd1, hits give low values 0.974 | locus YIR030C, strain dcg1, hits give low values 1 | locus YJL092W, strain hpr5, hits give low values 0.986 | locus YJL095W, strain BCK1 (second series), hits give low values 0.994 | locus YJL095W, strain BCK1, hits give low values 1.04 and 1.07 | locus YJL115W, strain asf1, hits give low values 0.988 | locus YJL129C, strain trk1, hits give low values 0.988 | locus YJL134W, strain LCB3, hits give low values 0.976 | locus YJL154C, strain vps35, hits give low values 0.994 | locus YJL164C, strain tpk1, hits give low values 1 | locus YJL166W, strain qcr8, hits give low values 0.996 | locus YJL168C, strain set2, hits give low values 0.984 | locus YJL187C, strain SWE1 (second series), hits give low values 1.01 | locus YJR043C, strain POL32, hits give low values 1.01 | locus YJR066W, strain TOR1, hits give low values 1.02 | locus YKL009W, strain mrt4, hits give low values 0.97 | locus YKL068W, hits give low values 0.966 | locus YKL085W, strain MDH1 (second series), hits give low values 0.993 | locus YKL085W, strain MDH1, hits give low values 0.993 | locus YKL160W, strain elf1, hits give low values 0.994 | locus YKR001C, strain vps1, hits give low values 0.986 | locus YKR026C, strain gcn3, hits give low values 0.984 | locus YKR091W, strain srl3, hits give low values 0.983 | locus YLL001W, strain dnm1, hits give low values 0.988 | locus YLL026W, hits give low values 1 | locus YLL041C, strain sdh2, hits give low values 1.01 | locus YLR027C, strain aat2, hits give low values 0.999 | locus YLR039C, strain RIC1, hits give low values 1.01 | locus YLR058C, strain SHM2, hits give low values 0.999 | locus YLR102C, strain apc9, hits give low values 0.973 | locus YLR113W, strain HOG1, hits give low values 1.04 | locus YLR221C, strain rsa3, hits give low values 0.997 | locus YLR258W, strain gsy2, hits give low values 0.995 | locus YLR262C, strain YPT6 (second series), hits give low values 1.02 | locus YLR262C, strain YPT6, hits give low values 0.984 | locus YLR268W, strain sec22, hits give low values 0.959 | locus YLR320W, strain mms22, hits give low values 1 | locus YLR330W, strain CHS5, hits give low values 0.984 | locus YLR342W, strain FKS1 (second series), hits give low values 0.999 | locus YLR342W, strain FKS1, hits give low values 0.988 | locus YLR357W, strain rsc2, hits give low values 0.992 | locus YLR370C, strain arc18, hits give low values 1.02 | locus YLR371W, strain rom2, hits give low values 0.996 | locus YLR384C, strain iki3, hits give low values 1.01 | locus YLR418C, strain cdc73, hits give low values 1.06 | locus YML016C, strain PPZ1, hits give low values 0.992 | locus YML032C, strain rad52, hits give low values 1.04 | locus YML120C, strain ndi1, hits give low values 0.994 | locus YML124C, strain tub3, hits give low values 0.991 | locus YMR058W, strain fet3, hits give low values 0.997 | locus YMR078C, strain ctf18, hits give low values 1.01 | locus YMR125W, strain sto1, hits give low values 1.01 | locus YMR129W, hits give low values 0.99 | locus YMR205C, strain PFK2, hits give low values 1 | locus YMR223W, strain ubp8, hits give low values 1.02 | locus YMR231W, strain pep5, hits give low values 0.997 | locus YMR263W, strain SAP30, hits give low values 0.992 | locus YMR307W, strain GAS1, hits give low values 1.16 | locus YNL067W, strain RPL9B, hits give low values 1.01 | locus YNL071W, strain lat1, hits give low values 0.998 | locus YNL183C, strain NPR1, hits give low values 1.02 | locus YNL209W, strain ssb2, hits give low values 0.992 | locus YNL233W, strain BNI4, hits give low values 1.01 | locus YNL248C, strain rpa49, hits give low values 1 | locus YNL250W, strain rad50, hits give low values 0.96 | locus YNL271C, strain bni1, hits give low values 0.997 | locus YNL298W, strain CLA4, hits give low values 0.984 | locus YNL307C, strain MCK1, hits give low values 0.981 | locus YNL322C, strain KRE1 (second series), hits give low values 1 | locus YNR049C, strain mso1, hits give low values 1.02 | locus YNR052C, strain pop2, hits give low values 1 | locus YOL012C, strain htz1 1.19 | locus YOL147C, strain pex11, hits give low values 0.989 | locus YOR001W, strain rrp6, hits give low values 1.01 | locus YOR061W, strain CKA2, hits give low values 1 | locus YOR069W, strain VPS5, hits give low values 0.986 | locus YOR070C, strain gyp1, hits give low values 1.01 | locus YOR080W, strain dia2, hits give low values 1 | locus YOR083W, strain WHI5, hits give low values 1.01 | locus YOR106W, strain vam3, hits give low values 1.02 | locus YOR136W, strain idh2, hits give low values 0.972 | locus YOR184W, strain ser1, hits give low values 0.972 | locus YOR231W, strain MKK1, hits give low values 1.04 | locus YOR265W, strain rbl2, hits give low values 1 | locus YOR270C, strain vph1, hits give low values 0.968 | locus YOR290C, strain snf2, hits give low values 1 | locus YOR316C, strain cot1, hits give low values 0.978 | locus YPL051W, strain arl3, hits give low values 1 | locus YPL055C, strain LGE1, hits give low values 1.01 | locus YPL078C, strain atp4, hits give low values 1.02 | locus YPL106C, strain sse1, hits give low values 1.01 | locus YPL240C, strain hsp82, hits give low values 0.988 | locus YPL256C, strain CLN2, hits give low values 1.08 | locus YPR119W, strain clb2, hits give low values 0.993 | locus YPR141C, strain kar3, hits give low values 0.982 | locus YPR163C, strain tif3, hits give low values 0.998 | locus YPR167C, strain met16, hits give low values 0.991 | strain wtn01, hits give low values 0.948
